# In the OligoGym collection:
# Target: ZHX1
# Assay: pooled miR-30 sensor sort-seq; sequence = guide strand
# Conditions: shRNA
# Further: reference of the scale not given here.
row,Sequence,sensor-assay potency score (higher = more potent)
1,TTGTATTAGATTCAGAAGCTGA,-0.592
2,TTTACTGATAGATATTCCCGAA,-0.468
3,TAAGTATACATTTACTACGTGA,-0.517
4,TAAATTAGTATGAACTTTCAGT,-0.00447
5,TTATGATGAACTGCAATCCGTT,-0.993

# Target: ZIC5
# Assay: as above
# Conditions: shRNA
row,Sequence,sensor-assay potency score (higher = more potent)
1,TTTGTCACAGCCTCGAATCTTG,-0.0738
2,TGTATGAGTACGCTTGTGGATC,-1.35
3,TTGAGGTTGGTCACCTGAGGGG,-0.565
4,TTGCAGATGAGCTCCTGCTTGA,-0.229
5,TCGAATCTTGCAGTAGTAGGGC,0.408
6,TCATCTTCAGTCTCAGAGGTGG,-0.487
7,TGAATCTTCATGTGCTTCCTCA,-0.349
8,TAGTAGGGCTTGTCACTGGTGT,-0.153
9,ATGAGTACGCTTGTGGATCTTG,-0.744
10,TTGGTGGTGGTGTAGCCCGAGA,-1.57
11,TGTCATATTCTGAAGCGGCTGG,0.253

# Target: ZKSCAN4
# Assay: as above
# Conditions: shRNA
row,Sequence,sensor-assay potency score (higher = more potent)
1,TTCCACAGTCTTCACATTCATA,-1.13
2,TTCAATAAGACTTCTATTCCGT,0.355
3,TTCATGCTTGAACAGAGCCTTC,-1.41
4,TGAACTTTGAGCAAAACTCTTT,-0.0856
5,TTCTGCTTTCTTTGTAACCTGC,-0.00454
6,TTTATCACCATGAATCCTCTGA,0.54
7,TTTAGGTCCTACAACTTCCAGA,-0.127
8,TACCATTGCATCTTCTCTGCAG,0.382
9,AACCTGGAGAACTCTATCGTGT,-0.756
10,TAGTCTGTATTTCACCACCAAG,-1.77
11,TTGACTGGAGGCAAGTCCCTGC,0.176
12,TGAGCTGTGACTGAAGACCTTA,0.0781

# Target: ZMAT2
# Assay: as above
# Conditions: shRNA
row,Sequence,sensor-assay potency score (higher = more potent)
1,TTCTTTTCTCTCTCTTCCGTGA,-0.461
2,TTTATTGGGAACTCAGGTGGGC,0.402
3,TTTCTTGTACGCTTTGGCCTTT,-0.519
4,TTCTTGTTGACCTCAAAACGTT,-0.905
5,TTCCTCAAAATCATAATCCTTC,0.481
6,AAAATCATAATCCTTCTGCTTC,-0.213
7,TTGGATTCCAAGTCCACCTTGT,0.567
8,TTCTCTGATGTTTCTTTCCATT,-1.41
9,TTCTCTTTCTTGTACGCTTTGG,-0.566
10,TTTCTCTTTCTTGTACGCTTTG,-0.653
11,TACCTCTGCAATCTGTGCCCTC,-0.418
